# Measured values reported in PubChem BioAssay (NCATS).
# Records with an inconclusive call do not appear. A call without a number means that no potency is given here. A number with no mark means an inactive call. The source made the active and inactive calls. Calls come from the whole dose curve; as a rule, active = well fitted inhibition curve with a large enough effect; inconclusive = small, poorly fitted or top-dose-only effect; inactive = no such curve, though single readings can be large or run the other way.
# Experiment: Primary qHTS for inhibitors of nuclear receptor binding SET domain protein 2 (NSD2) in an RCH-ACV wild type WT cells (2C) (AID 1645877); note: nearly all actives have a fitted effect of over 70% in size
# Settings: RCH-ACV (leukaemia line) NSD2 WT (2C) viability, CellTiter-Glo, 72 h; series mostly up to 44.9 µM
# Potency is the fitted concentration of half-maximal effect.
Compound,Potency,"activity change, negative = cell killing"
C[C@@H]1CC[C@]2(C(=O)O)CC[C@]3(C)C(=CCC4[C@@]5(C)C[C@@H](O)[C@H](O)[C@@](C)(CO)C5CC[C@]43C)C2[C@H]1C (stereo partly drawn),inactive,–
C[C@@H](CC[C@@H]1[C@@]2(C)CCCC(C)(C)C2CC[C@@]1(C)O)CC(=O)O (stereo partly drawn),inactive,–
C=CC(C)(O)CC/C=C(\C)C1CC=C(C)C(=O)O1 (stereo not drawn),inactive,–
C[C@H]1CC[C@@]2(OC1)O[C@H]1CC3C4CC[C@H]5C[C@@H](O)CC[C@]5(C)C4CC(=O)[C@]3(C)[C@H]1[C@@H]2C (stereo partly drawn),inactive,–
COc1cc(O)c2c(c1)C1(OC2=O)C(C)=CC(=O)C1O (stereo not drawn),inactive,–
OC[C@H]1O[C@@H](OCc2ccccc2)[C@H](O)[C@@H](O)[C@@H]1O,inactive,–
C[C@@H]1CCC2C(C)(C)[C@H](O)[C@H](O)C[C@]2(C)[C@@]12Cc1c(O)cc3c(c1O2)CN(CCCC(=O)O)C3=O (stereo partly drawn),inactive,–
COC(=O)C(CC1(O)c2ccccc2N2C(=O)C(C)(C)N(O)C21)n1cnc2ccccc2c1=O (stereo not drawn),inactive,–
Cc1cc(-n2c(=O)[nH]c(=O)n(C)c2=O)ccc1Oc1ccc(SC(F)(F)F)cc1,inactive,–
CC(=O)O[C@@H]1[C@@H](O)[C@H](C)O[C@@H](O[C@H]2[C@@H]3C=CO[C@@H](O[C@@H]4O[C@H](CO)[C@@H](O)[C@H](O)[C@H]4OC(C)=O)[C@@H]3[C@@]3(CO)O[C@@H]23)[C@@H]1OC(=O)/C=C/c1ccc(O)cc1,inactive,–
CC(=O)OC1CC2(C)C(CCC(C)C23Cc2c(O)cc4c(c2O3)CNC4=O)C(C)(C)C1O (stereo not drawn),inactive,–
CC1(C)CC[C@]2(C(=O)O[C@@H]3O[C@H](CO)[C@@H](O)[C@H](O)[C@H]3O)CC[C@]3(C)C(=CCC4[C@@]5(C)C[C@H](O)[C@H](O[C@@H]6OC[C@@H](O)[C@H](O)[C@H]6O)[C@@](C)(CO)C5CC[C@]43C)C2C1 (stereo partly drawn),–,2.07% [at 9.23 µM]
OC[C@H]1O[C@@H](OCCc2ccccc2)[C@H](O)[C@@H](O)[C@@H]1O,inactive,–
CCC(C)C(=O)OC[C@H]1O[C@H](O[C@H]2O[C@H](CO)[C@@H](O)[C@H](O)[C@H]2O)[C@H](O)[C@@H](O)[C@@H]1O (stereo partly drawn),inactive,–
COc1cc(/C=C/CO[C@@H]2O[C@H](CO)[C@@H](O)[C@H](O)[C@H]2O)cc(OC)c1O[C@@H]1O[C@H](CO)[C@@H](O)[C@H](O)[C@H]1O,inactive,–
COc1cc2c(cc1O)C(c1ccc(O)cc1)C(C)C(C)C2 (stereo not drawn),18.3 µM (active),–
COc1cc(/C=C/C(=O)O)ccc1O[C@@H]1O[C@H](CO)[C@@H](O)[C@H](O)[C@H]1O[C@@H]1OC[C@](O)(CO)[C@H]1O,inactive,–
CC1=C[C@H](O)[C@H]2C(C)(C)CCC[C@]2(C)[C@@]1(O)CO,inactive,–
COc1c(O[C@@H]2O[C@H](CO)[C@@H](O)[C@H](O)[C@H]2O)c(CCC(=O)O)cc2ccoc12,inactive,–

Compound,Potency,"activity change, negative = cell killing"
CC1=C2CC3C(CCC3(C)O)C(C)(O)CC2OC1=O (stereo not drawn),inactive,–
CC(C)=CC[C@H]1O[C@]2(O)C([C@H]3CCC4[C@@]5(C)CC[C@H](O[C@@H]6O[C@H](CO)[C@H](O)[C@H](O[C@@H]7O[C@H](CO)[C@@H](O)[C@H](O)[C@H]7O)[C@H]6O[C@@H]6O[C@@H](C)[C@H](O)[C@@H](O)[C@H]6O)C(C)(C)C5CC[C@@]4(C)[C@]3(C)[C@H]2O)[C@@]1(C)O (stereo partly drawn),–,-7.27% [at 9.23 µM]
C=C1C[C@]23C[C@@]1(O)CC[C@H]2[C@@]12C=C[C@H](O)[C@@](C)(C(=O)O1)[C@H]2[C@@H]3C(=O)O,inactive,–
O=C(/C=C/c1ccc(O)cc1)OC[C@@]1(O)C=C[C@@H]2C(C(=O)O)=CO[C@@H](O[C@@H]3O[C@H](CO)[C@@H](O)[C@H](O)[C@H]3O)[C@@H]21,inactive,–
C/C(=C\CO)CC/C=C(\C)C(=O)O[C@@H]1O[C@H](CO)[C@@H](O)[C@H](O)[C@H]1O,inactive,–
C[C@@H]1O[C@@H](O[C@@H]2[C@@H](O)[C@H](O[C@H]3[C@H](O[C@H]4CC[C@@]5(C)C(CC[C@]6(C)C5CC=C5[C@@H]7CC(C)(C)CC[C@]7(C(=O)O[C@@H]7O[C@H](CO)[C@@H](O)[C@H](O)[C@H]7O)CC[C@]56C)C4(C)C)O[C@H](C(=O)O)[C@@H](O)[C@@H]3O)OC[C@H]2O)[C@H](O)[C@H](O)[C@H]1O (stereo partly drawn),–,-1.93% [at 9.23 µM]
C=C1[C@H]2CCC3[C@]4(C)CCC[C@@](C)(C(=O)O)C4CC[C@]3(C2)[C@H]1OC(C)=O (stereo partly drawn),inactive,–
CC(=O)O[C@@H](C[C@@H]1C=C(C)C(=O)O1)[C@H](C)[C@H]1CCC2[C@@]3(C)CC[C@H](O[C@@H]4O[C@H](CO)[C@@H](O)[C@H](O)[C@H]4O[C@@H]4O[C@@H](C)[C@H](O)[C@@H](O)[C@H]4O)C(C)(C)C3CC[C@@]2(C)[C@@]12COC(=O)C2 (stereo partly drawn),–,-8.37% [at 9.23 µM]
CC1(C)CC[C@]2(C(=O)O[C@@H]3O[C@H](CO[C@@H]4O[C@H](CO)[C@@H](O)[C@H](O)[C@H]4O)[C@@H](O)[C@H](O[C@@H]4O[C@H](CO)[C@@H](O)[C@H](O)[C@H]4O)[C@H]3O)[C@H](O)C[C@]3(C)C(=CCC4[C@@]5(C)CC[C@H](O[C@@H]6OC[C@@H](O)[C@H](O)[C@H]6O)[C@@](C)(C(=O)O)C5CC[C@]43C)[C@@H]2C1 (stereo partly drawn),–,-1.62% [at 9.23 µM]
O=C(O)/C=C/c1ccc(O[C@@H]2O[C@H](CO)[C@@H](O)[C@H](O)[C@H]2O)cc1,inactive,–
CCc1cc(CC[C@]2(C3CCCC3)CC(O)=C(Cc3nc4nc(C)cc(C)n4n3)C(=O)O2)cc(CC)n1,inactive,–
C=C(C)C(O)COc1ccc(CC(=O)O)cc1 (stereo not drawn),inactive,–
CC(=O)OC/C(=C/C(=O)O)CC[C@@H]1C(C)=CC(=O)[C@@H]2C(C)(C)CCC[C@@]12C,inactive,–
CC1=C(CO)CC(C(C)C2CCC3C4CC=C5CC(OC6OC(COC7OC(CO)C(O)C(O)C7O)C(O)C(O)C6O)CC(O)C5(C)C4CCC23C)OC1=O (stereo not drawn),inactive,–
C=C1CCC2[C@](C)(CCC[C@]2(C)C(=O)O)[C@H]1CC/C(C)=C/C(=O)OC (stereo partly drawn),inactive,–
CC1(C)C(=O)CCC2(C)C1C(O)C=C1COC(=O)C12O (stereo not drawn),inactive,–
COC(=O)C[C@@H]1C(C(=O)O)=CO[C@@H](O[C@@H]2O[C@H](CO)[C@@H](O)[C@H](O)[C@H]2O)/C1=C\COC(=O)/C=C/c1ccc(O)c(OC)c1,inactive,–
C[C@H]1[C@H](C)C[C@@H](C(=O)O)C2CC[C@]3(C)C(=CC[C@@H]4[C@@]5(C)CC[C@H](O)C(C)(C)[C@@H]5CC[C@]43C)[C@@H]21 (stereo partly drawn),inactive,–
H-DPPDPDRFYGMM-NH2,inactive,–
